The values that follow come from PubChem BioAssay (NCATS).

For experiment [1], the target named is Rap guanine nucleotide exchange factor 3 (Homo sapiens) (UniProt O95398). The experiment in a line: Confirmatory qHTS for agonist of cAMP-regulated guanine nucleotide exchange factor 3 (EPAC1) (AID 1645881).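 Note: EPAC1 catalysed release of BODIPY-GDP from Rap1B seen as fluorescence loss; 100% = effect of cAMP agonist control; nearly all actives have a fitted effect of over 75% in size.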 The following applies: EPAC1 Rap1B BODIPY-GDP exchange fluorescence; series mostly up to 154 µM.
Chain of Rap guanine nucleotide exchange factor 3 (Homo sapiens) (O95398 whole entry, looked up): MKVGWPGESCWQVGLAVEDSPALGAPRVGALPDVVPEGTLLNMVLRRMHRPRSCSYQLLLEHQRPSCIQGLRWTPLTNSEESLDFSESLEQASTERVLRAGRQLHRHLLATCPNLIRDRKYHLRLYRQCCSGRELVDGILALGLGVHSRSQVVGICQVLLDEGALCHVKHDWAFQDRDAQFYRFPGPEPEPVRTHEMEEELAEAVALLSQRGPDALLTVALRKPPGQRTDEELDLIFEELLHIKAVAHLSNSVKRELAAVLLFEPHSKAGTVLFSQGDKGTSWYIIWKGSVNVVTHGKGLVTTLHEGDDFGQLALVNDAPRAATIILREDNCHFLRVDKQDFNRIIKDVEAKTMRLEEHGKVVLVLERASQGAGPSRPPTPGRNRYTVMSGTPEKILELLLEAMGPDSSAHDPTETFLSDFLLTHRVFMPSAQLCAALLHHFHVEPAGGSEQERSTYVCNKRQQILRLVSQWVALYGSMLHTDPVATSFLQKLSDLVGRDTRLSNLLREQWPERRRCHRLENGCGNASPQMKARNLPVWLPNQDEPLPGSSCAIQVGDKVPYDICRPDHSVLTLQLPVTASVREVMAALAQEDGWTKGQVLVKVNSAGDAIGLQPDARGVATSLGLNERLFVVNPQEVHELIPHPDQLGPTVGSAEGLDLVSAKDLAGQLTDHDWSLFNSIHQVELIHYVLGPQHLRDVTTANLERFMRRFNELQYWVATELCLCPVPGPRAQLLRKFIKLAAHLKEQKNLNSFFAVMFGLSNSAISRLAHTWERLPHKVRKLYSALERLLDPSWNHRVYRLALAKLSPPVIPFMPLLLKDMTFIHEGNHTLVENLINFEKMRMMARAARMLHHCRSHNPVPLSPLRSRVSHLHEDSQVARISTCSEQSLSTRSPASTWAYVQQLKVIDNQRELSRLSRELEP
Experiment [2] deals with Rap guanine nucleotide exchange factor 4 (Homo sapiens) (UniProt Q8WZA2). The experiment in a line: Confirmatory qHTS for agonist of cAMP-regulated guanine nucleotide exchange factor 4 (EPAC2) (AID 1645884).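 Note: nucleotide exchange releases bodipy-GDP from Rap1 and this lowers its fluorescence; % is set by controls: 0 for no effect and ±100 for the full control effect; nearly all actives have a fitted effect of over 65% in size.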 To be noted: EPAC2 GEF activity, Rap1B-BODIPY-GDP fluorescence; series mostly up to 154 µM. A general note: In qHTS, concentration-response curves come from the screen itself.
Chain of Rap guanine nucleotide exchange factor 4 (Homo sapiens) (Q8WZA2 whole entry, looked up): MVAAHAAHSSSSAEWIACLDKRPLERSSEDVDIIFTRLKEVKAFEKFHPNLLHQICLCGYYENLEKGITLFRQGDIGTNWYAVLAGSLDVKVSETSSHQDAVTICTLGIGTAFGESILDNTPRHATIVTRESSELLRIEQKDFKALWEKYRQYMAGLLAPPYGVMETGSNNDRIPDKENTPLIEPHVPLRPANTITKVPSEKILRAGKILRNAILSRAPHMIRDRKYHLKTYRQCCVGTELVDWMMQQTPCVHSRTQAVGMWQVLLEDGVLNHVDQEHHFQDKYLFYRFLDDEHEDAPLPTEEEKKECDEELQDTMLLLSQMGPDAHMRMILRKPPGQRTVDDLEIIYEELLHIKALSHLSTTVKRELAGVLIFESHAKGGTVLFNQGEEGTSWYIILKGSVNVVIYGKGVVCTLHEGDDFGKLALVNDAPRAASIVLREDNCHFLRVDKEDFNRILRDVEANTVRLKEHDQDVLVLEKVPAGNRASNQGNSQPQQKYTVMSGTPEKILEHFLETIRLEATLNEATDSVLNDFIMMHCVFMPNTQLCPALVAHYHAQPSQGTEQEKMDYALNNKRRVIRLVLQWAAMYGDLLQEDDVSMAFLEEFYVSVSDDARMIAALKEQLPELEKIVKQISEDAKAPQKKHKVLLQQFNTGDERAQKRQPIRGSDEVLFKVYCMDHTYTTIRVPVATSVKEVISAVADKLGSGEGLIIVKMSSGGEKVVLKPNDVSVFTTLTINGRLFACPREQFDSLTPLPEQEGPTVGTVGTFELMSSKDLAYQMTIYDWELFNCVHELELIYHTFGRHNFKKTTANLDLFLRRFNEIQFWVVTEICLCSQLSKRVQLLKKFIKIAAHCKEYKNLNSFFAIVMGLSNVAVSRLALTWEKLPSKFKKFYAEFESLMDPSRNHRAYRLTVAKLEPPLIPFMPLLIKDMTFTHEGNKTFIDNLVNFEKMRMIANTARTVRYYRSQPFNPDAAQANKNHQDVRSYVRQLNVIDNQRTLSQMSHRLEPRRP

Experiment [3] has the same target. The experiment is described as follows: Confirmatory qHTS for antagonist of cAMP-regulated guanine nucleotide exchange factor 4 (EPAC2) (AID 1645885). For activity change, negative = inhibition: % is set by controls: 0 for no effect and ±100 for the full control effect. Note: nearly all actives have a fitted effect of over 25% in size. Note: potency is the fitted concentration of half-maximal effect. To be noted: EPAC2 Rap1B-BODIPY-GDP exchange fluorescence, biochemical; series mostly up to 12.7 µM.
For experiment [4], the target named is Rap guanine nucleotide exchange factor 3 (Homo sapiens) (UniProt O95398). The experiment in a line: Counterscreen qHTS for antagonist of cAMP-regulated guanine nucleotide exchange factor 3 (EPAC1) (AID 1645888).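 Note: fluorescence loss as bound BODIPY-GDP is released from Rap1B; % of control where 0% means no effect.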 The following applies: Rap1B-BODIPY-GDP nucleotide exchange, fluorescence; series mostly up to 154 µM. In a few lines:
(§1)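 Rap1B–BODIPY-GDP (250 nM) with 50 uM GDP; compounds pin-transferred to 9.74 nM–152 uM final (activator) or from 7.32 nM upwards (inhibitor). Fluorescence Ex/Em 480/540 nm read at 5 and 30 min, then after adding cAMP or buffer, at room temperature.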
On the technique in general: The purpose of a counterscreen is to sort out artefacts and off-target activity.

The target is the same in experiment [5]. The experiment in a line: Counterscreen qHTS for agonist of cAMP-regulated guanine nucleotide exchange factor 3 (EPAC1) (AID 1645889). Note: % of control where 0% means no effect; nearly all actives have a fitted effect of over 40% in size. To be noted: EPAC1 Rap1B-BODIPY-GDP exchange, fluorescence; series mostly up to 154 µM. The method, boiled down:
as §1

SMILES strings stand for the structures. Inconclusive results are not listed. A number with no mark means an inactive call. Activity calls are given as the source filed them. Calls come from the whole dose curve; as a rule, active = well fitted curve in the direction sought with a large enough effect; inconclusive = small, poorly fitted or top-dose-only effect, or another doubt; inactive = no such curve, though single readings can be large; an effect the other way counts as inactive or inconclusive.

Take `CC1CCc2[nH]c3ccc(C(=O)N4CCCC(C(F)(F)F)C4)cc3c2C1` (stereo not given): the Potency entry in experiment [1], in experiment [2], in experiment [3], in experiment [4] and in experiment [5] was “inactive” each time.

Take `O=C(Nc1nc(-c2ccc(Cl)cc2)cs1)C1=COCCO1`: the Potency entry in experiment [1] and in experiment [3] was “inactive” each time. Besides, the activation in experiment [2] was 5.12% [at 17.1 µM, percent relative to cAMP agonist control]; in experiment [5] it was 13.1% [at 30.8 µM]. The activity change, negative = inhibition in experiment [4] was -14.7% [at 30.8 µM].

Take `Cc1ccccc1OCC(=O)Nc1ccccc1N1CCC(C)CC1`: the Potency entry in experiment [1], in experiment [2], in experiment [4] and in experiment [5] was “inactive” each time. Moreover, the Potency in experiment [3] was 42.6 µM (active).

`C=CCc1ccccc1OCCSc1nc(-c2ccc(C(C)(C)C)cc2)nc2cc(=O)[nH]n12`: the Potency entry in experiment [1], in experiment [2], in experiment [3], in experiment [4] and in experiment [5] was “inactive” throughout.

In the case of `Cc1nnc2ccc(-c3ccc(NC(=O)Cc4cccs4)cc3)nn12`, the Potency result in experiment [1] and in experiment [3] was “inactive” throughout. For the same molecule, the activation was -1.11% [at 17.1 µM, percent relative to cAMP agonist control] in experiment [2] and 9.02% [at 30.8 µM] in experiment [5]. For the same molecule, in experiment [4], the activity change, negative = inhibition was -8.86% [at 30.8 µM].

In the case of `CN1CCN(C(=O)c2ccc(COc3ccc(C(C)(C)C)cc3)o2)CC1`, the Potency entry in experiment [1] and in experiment [3] was “inactive” in each case. Besides, the activation was 8.37% [at 17.1 µM, percent relative to cAMP agonist control] in experiment [2] and 9.82% [at 30.8 µM] in experiment [5]. For the same molecule, the activity change, negative = inhibition in experiment [4] is 8.52% [at 30.8 µM].

Consider `CCc1cc(C(=O)N=Nc2c(O)[nH]c3ccc([N+](=O)[O-])cc23)c2ccccc2n1`, for which the Potency entry in experiment [1], in experiment [2], in experiment [3], in experiment [4] and in experiment [5] was “inactive” in each case.

Consider `COc1ccccc1/C=C1\SC(=S)N(CCC(=O)Nc2ccc(C(=O)O)c(O)c2)C1=O`, for which the Potency result in experiment [1] and in experiment [3] was “inactive” each time. Further, the activation in experiment [2] was 4.12% [at 17.1 µM, percent relative to cAMP agonist control]; in experiment [5], 10.4% [at 30.8 µM]. For the same molecule, in experiment [4], the activity change, negative = inhibition is -13.3% [at 30.8 µM].

As to `COc1cc(/C=C2/SC(=O)NC2=O)ccc1OCc1ccccc1`, the Potency result in experiment [1], in experiment [2], in experiment [3], in experiment [4] and in experiment [5] was “inactive” throughout.

For the molecule `Cc1nc2c(C(=O)NCc3ccc(F)cc3)c[nH]n2c(=O)c1Cl`, the Potency result in experiment [1], in experiment [2], in experiment [3], in experiment [4] and in experiment [5] was “inactive” each time.

For `CCCN(CCC)C(=O)Cn1c(=O)c2sccc2n2c(=S)sc(-c3ccccc3)c12`, the Potency result in experiment [1] and in experiment [3] was “inactive” in each case. Moreover, the activation in experiment [2] was 2.59% [at 17.1 µM, percent relative to cAMP agonist control]; in experiment [5], -0.211% [at 30.8 µM]. Also, the activity change, negative = inhibition in experiment [4] is -19.9% [at 30.8 µM].
